# CF NFkB inh: blocks PAF-induced NF-kB reporter in cystic fibrosis cells | KKLEB NF-kB-GFP reporter, GFP fluorescence overnight | inhibition, % at 5 µM | actives 0.86% (n = 360,000);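 active = at least 50% inhibition at 5 µM, scaled per plate between neutral and stimulator controls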;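 note: PAF is a Pseudomonas aeruginosa culture filtrate used as stimulus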
# EWS-Fli inh: EWS/Fli transcriptional activity inhibition. inhibition, % at 12.6 µM. AID 651661. actives 0.67% (n = 350,000). A673 NR0B1-luciferase reporter, viability-normalised;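 active = mean inhibition of at least 50% after viability correction, with every replicate also passing that limit; inconclusive = mean reaches 50% but only one of two replicates passes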;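 note: firefly luciferase signal divided by Alamar Blue viability fluorescence both relative to DMSO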
# HIF-2a inh: blocks HIF-2a reporter activity | inhibition, % at 18.8 µM | AID 624352 | 786-0 RCC cells HIF-2a reporter, luciferase luminescence, overnight | actives 0.72% (n = 360,000);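 active = inhibition of the luminescence signal of 40% or more relative to plate controls, in a single-dose primary screen at 18.75 µM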
# PAX8 reporter: lowers PAX8-driven luciferase in RMG-I cells. RMG-I TPO-luciferase reporter, SteadyGlo, 24 h. inhibition, % at 12.6 µM. actives 1.2% (n = 360,000);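 active = mean replicate inhibition at least 60% with every replicate also reaching 60%; inconclusive = only one of the two criteria is met; inactive = mean below 60% and not all replicates reaching 60%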;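 note: luciferase light reporting Pax8 driven TPO promoter activity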
# KKLEB cytotox: reduces viability of KKLEB cystic fibrosis airway cells. KKLEB CF airway cells viability, ATPlite luminescence, overnight; hits give low values; cells stimulated with P. aeruginosa culture filtrate. activity change (cytotoxicity), % at 5 µM. actives 0.36% (n = 360,000). AID 602141;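 active = corrected activity change at or below -50% at 5 µM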
# A number is an active result; n = inactive; u = inconclusive; x = no result shown. Rows were chosen to be rich in hits. Some 2.1% of all compounds tested hit in one or more screens of this group.
SMILES,CF NFkB inh,EWS-Fli inh,HIF-2a inh,PAX8 reporter,KKLEB cytotox
O=C(O)c1ccc(-c2ccccc2)[nH]1,n,x,n,n,n
C[C@H]1CN([C@@H](C)CO)C(=O)Cc2cc(NC(=O)CCCCCC(=O)Nc3ccccc3N)ccc2O[C@H]1CN(C)CC1CCCCC1,x,60,x,n,x
C[C@@H]1CCCCO[C@H](CN(C)Cc2ccc(Cl)c(Cl)c2)[C@H](C)CN([C@@H](C)CO)C(=O)c2cc(NS(=O)(=O)c3ccccc3)ccc2O1,x,n,x,n,x
O=C(CCCc1ccccc1)NC1CC1,n,x,n,n,n
COc1ccc2c(c1)[nH]c(=O)c1sc3ccccc3c12,n,x,n,x,n
O=C1NC(Cc2ccc(O)cc2)c2nc3cc(F)ccc3c(=O)n2-c2cc3ccccc3cc21 (stereo unspecified),n,u,n,66,n
Cc1cccc(N2CCN(C(=O)c3ccc4[nH]c(C)c(C)c4c3)CC2)c1C,n,54,n,n,n
COc1cccc(CNC(=O)C[C@@H]2CC[C@@H]3[C@@H](COc4ccc(NS(=O)(=O)c5ccccc5F)cc4C(=O)N3C)O2)c1,x,n,x,n,x
COc1ccc(/C=C2\SC(=S)N(CCC(=O)Nc3cccc(O)c3)C2=O)cc1,n,n,n,n,n
CC(C)=CCC/C(C)=C/CNC(=O)C[C@H]1C[C@H](C(=O)N2CCOCC2)[C@@]2(C)c3[nH]c4ccc(Cl)cc4c3CCN2C1=O,n,n,n,104,n
C[C@@H]1CCc2cnnn2COC[C@@H](Cc2ccccc2)NC1=O,x,n,x,n,x
CCCCOc1ccc(-c2cc(C(=O)NNC(=S)NCC)c3ccccc3n2)cc1,67,u,n,x,-89
C[C@@H]1CN([C@H](C)CO)C(=O)c2cc(NC(=O)Nc3ccc(C(F)(F)F)cc3)ccc2O[C@H]1CN(C)C(=O)Nc1ccc2c(c1)OCO2,x,n,x,x,x
COC(=O)[C@@]12C[C@@H](CC(=O)N3CCN(C(=O)c4ccco4)CC3)C(=O)N(Cc3ccco3)C1=CCC(C)(C)C2,x,n,n,87,x
OC(CCN1CCCC1)(c1ccccc1)C1CCCCC1 (stereo unspecified),n,n,n,n,n
CCCCNc1c(-c2cccc(-c3cc(C(C)=O)cs3)c2)nc2ccc(C)cn12,83.3,n,n,n,-93.2
COc1cccc(C(=O)Nc2ccc3c(c2)OC[C@@H](C)N(CCc2ccccc2)C[C@@H](C)[C@H](OC)CN(C)C3=O)c1,x,n,x,67.9,x
CCOC(=O)N(C)C[C@@H]1OCc2ccccc2-c2ccccc2C(=O)N([C@@H](C)CO)C[C@H]1C,x,n,x,x,x
CCCNC(=O)N1[C@H](CO)[C@H](c2ccc(-c3ccccc3)cc2)[C@H]1CNC(C)=O,x,n,x,n,x
O=[N+]([O-])c1cccc(/C=N/n2cnnc2)c1O,n,x,n,x,n
O=C(CSc1nc2ccccc2c(=O)n1-c1ccc(F)cc1)Nc1ccc(N2CCOCC2)cc1,n,n,n,n,n
COc1ccccc1S(=O)(=O)N(C)C[C@H]1Oc2cc(C#CCC3CCCC3)ccc2S(=O)(=O)N([C@@H](C)CO)C[C@@H]1C,x,n,x,82,x
Cc1ccc(CCc2nnc(SCC(=O)Nc3cccc(Cl)c3)n2-c2ccccc2)o1,n,n,n,91.0,n
O=C1NC(Cc2ccc(O)cc2)c2nc3cc(F)ccc3c(=O)n2-c2cc(Cl)ccc21 (stereo unspecified),x,n,x,n,x
COc1ccc(NC(=O)c2nc(C)c(C3(C)CC(c4cccnc4)=NO3)s2)cc1 (stereo unspecified),n,67.7,n,n,n
SMILES,CF NFkB inh,EWS-Fli inh,HIF-2a inh,PAX8 reporter,KKLEB cytotox
CCC(=O)N1CCC2(CC1)CN(Cc1ccccc1Cl)[C@@H](CO)c1c2c2ccc(OC)cc2n1C,x,n,x,n,x
C[C@@H]1CN([C@H](C)CO)C(=O)c2cc(NC(=O)Nc3ccc4c(c3)OCO4)ccc2O[C@@H]1CN(C)C(=O)NC1CCCCC1,x,n,x,x,x
Cc1cc(NC(=O)NC(=O)c2ccccc2NC(=O)CN(C)C)ccc1Oc1ncc(Br)cn1,n,58,n,n,n
C[C@@H]1CN([C@@H](C)CO)C(=O)c2cc(NC(=O)Nc3ccc(F)cc3)ccc2O[C@@H](C)CCCCO[C@@H]1CN(C)Cc1ccc(C(F)(F)F)cc1,x,n,x,80,x
C[C@H](CO)N1C[C@H](C)[C@H](CN(C)S(=O)(=O)c2cn(C)cn2)OCCCC[C@H](C)Oc2ccc(NC(=O)Nc3ccc(C(F)(F)F)cc3)cc2C1=O,x,n,x,n,x
O=S(=O)(Nc1cccc(-c2cn3cccnc3n2)c1)c1ccc(F)cc1,n,n,n,77,n
CC(=O)c1c(C)oc2c1C(=O)c1ccccc1C2=O,86,x,n,n,n
